Test systems include RPMI-8226 leukemia; OVCAR-8 ovarian; OVCAR-5 ovarian; OVCAR-4 ovarian; SK-OV-3 ovarian; IGROV1 ovarian; OVCAR-3 ovarian; HS 578T breast; NCI/ADR-RES ovarian; T-47D breast; BT-549 breast; MDA-MB-435 melanoma; SW-620 colon; MCF7 breast; HCT-116 colon; KM12 colon; HCC-2998 colon.
Holding throughout (test): NCI-60 one-dose screen, 48 h (100 = growth as untreated, 0 = no growth, -100 = all killed)
Common to all, as to conditions: 10 µM unless noted

The panel holds about 83,000 compounds, 20% with a hit somewhere; the sample as a whole holds those more often.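 48-hour exposure, single concentration, 96-well plates; percent growth endpoint where 0 means no net growth. Active: below 10.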 Unmarked numbers belong to inactive results. Active and inactive are the calls of the source.

As for `O=S(=O)(NCCNc1nccc(-c2c(-c3ccc(O)cc3)nc3sccn23)n1)c1cccc2ccccc12`, the growth in the assay on RPMI-8226 leukemia is 92.5%; with OVCAR-8 ovarian, 95.4%; in the assay on OVCAR-5 ovarian, 114%; in the assay with OVCAR-4 ovarian, 91.6%; in the assay with SK-OV-3 ovarian, 106%; in the assay on IGROV1 ovarian, 105%. Moreover, the growth is 117% in the assay with OVCAR-3 ovarian; 110% in the assay on HS 578T breast; 102% in the assay on NCI/ADR-RES ovarian; 94.4% with T-47D breast; 108% with BT-549 breast; 106% in the assay on MDA-MB-435 melanoma. The growth is 107% with SW-620 colon, 96.8% in the assay with MCF7 breast, 108% in the assay on HCT-116 colon and 109% with KM12 colon.
On to `Cc1ccc(CSC(=N)N)cc1C`, for which the growth in the assay on RPMI-8226 leukemia was 78.7%; with OVCAR-8 ovarian, 109%; with OVCAR-5 ovarian it was 114%; in the assay with OVCAR-4 ovarian, 101%; with SK-OV-3 ovarian it was 111%; with IGROV1 ovarian, 106%. In addition, the growth with OVCAR-3 ovarian was 116%; with HS 578T breast it was 103%; with NCI/ADR-RES ovarian, 98.8%; with T-47D breast, 108%; with BT-549 breast, 98.1%; with MDA-MB-435 melanoma, 112%. The growth with SW-620 colon is 102%; in the assay on MCF7 breast, 101%; in the assay with HCT-116 colon, 105%; with HCC-2998 colon it was 100%; in the assay on KM12 colon, 107%.
As to `COc1ccc(C2C=C(c3ccc(OC)c(OC)c3)N=C3SC=C(C)N32)c(Br)c1` (stereo not drawn), the growth was 102% with RPMI-8226 leukemia; 99.2% in the assay with OVCAR-8 ovarian; 92.8% in the assay on OVCAR-5 ovarian; 99.6% in the assay with OVCAR-4 ovarian; 107% in the assay with SK-OV-3 ovarian; 105% in the assay with IGROV1 ovarian. For the same molecule, the growth was 112% in the assay on OVCAR-3 ovarian; 116% with HS 578T breast; 113% in the assay on NCI/ADR-RES ovarian; 98.3% in the assay on T-47D breast; 99% with BT-549 breast; 110% in the assay with MDA-MB-435 melanoma. Moreover, the growth in the assay with SW-620 colon was 109%; in the assay with MCF7 breast, 94.5%; in the assay with HCT-116 colon it was 105%; in the assay with HCC-2998 colon, 110%; in the assay with KM12 colon, 107%.
Turning to `NC(=S)N/N=C(/CCN1CCCC1)CC(C1=C(O)C2=CCCCC2OC1=O)c1ccccc1` (stereo not drawn), the growth in the assay on RPMI-8226 leukemia is 73.9%; with OVCAR-8 ovarian it was 88.2%; with OVCAR-5 ovarian, 96.9%; in the assay on OVCAR-4 ovarian, 62.2%; with SK-OV-3 ovarian, 94.3%; with IGROV1 ovarian it was 52.8%. In addition, the growth is 21.8% in the assay on OVCAR-3 ovarian; 96.7% in the assay with HS 578T breast; 40.4% in the assay with NCI/ADR-RES ovarian; 47% in the assay on T-47D breast; 90.9% with BT-549 breast; 90.7% in the assay with MDA-MB-435 melanoma. Besides, the growth in the assay with SW-620 colon was 69%; in the assay on MCF7 breast it was 14.9%; in the assay on HCT-116 colon it was 9.46% (active); in the assay with HCC-2998 colon, 102%; in the assay with KM12 colon it was 102%.
Consider `COc1ccc(OC)c(C2OC(c3ccc4ccccc4c3O)=NN2C(C)=O)c1` (stereo not drawn), for which the growth with RPMI-8226 leukemia is 66.6%; in the assay on OVCAR-8 ovarian it was 81%; in the assay on OVCAR-5 ovarian, 102%; in the assay with OVCAR-4 ovarian, 75.5%; in the assay on SK-OV-3 ovarian, 58%; in the assay with IGROV1 ovarian, 75.8%. Also, the growth is 52.4% with OVCAR-3 ovarian; 71.7% in the assay on HS 578T breast; 59.2% in the assay on NCI/ADR-RES ovarian; 63.7% in the assay with T-47D breast; 84.4% with BT-549 breast; 8.75% (active) with MDA-MB-435 melanoma. In addition, the growth was 54.5% in the assay with SW-620 colon, 37.3% in the assay on MCF7 breast, 55.5% in the assay on HCT-116 colon and 60.1% in the assay with KM12 colon.
For the molecule `COC(=O)c1nc(-c2ccccc2)oc1S(=O)(=O)N1CCN(c2cccc(Cl)c2)CC1`, the growth in the assay with RPMI-8226 leukemia is 36.6%; in the assay with OVCAR-8 ovarian, 76.3%; in the assay on OVCAR-5 ovarian it was 81.9%; with OVCAR-4 ovarian it was 103%; with SK-OV-3 ovarian it was 92.9%; with IGROV1 ovarian, 77.8%. The growth in the assay with OVCAR-3 ovarian is 69.2%; in the assay on HS 578T breast it was 85.7%; with NCI/ADR-RES ovarian it was 89.2%; with T-47D breast it was 66.2%; with BT-549 breast, 71%; with MDA-MB-435 melanoma, 69.8%. Further, the growth was 61.7% in the assay with SW-620 colon; 39.2% in the assay on MCF7 breast; 54.8% with HCT-116 colon; 98.8% in the assay with HCC-2998 colon; 95.1% in the assay with KM12 colon.
As for `O=S(=O)(NCCNc1nccc(-c2c(-c3ccc(F)cc3)nc3sccn23)n1)c1ccc(F)cc1`, the growth is 74.7% in the assay with RPMI-8226 leukemia; 68.2% in the assay on OVCAR-8 ovarian; 102% in the assay on OVCAR-5 ovarian; 81.4% in the assay with OVCAR-4 ovarian; 92.7% with SK-OV-3 ovarian; 61.8% in the assay on IGROV1 ovarian. The growth is 90.1% in the assay with OVCAR-3 ovarian; 93.8% in the assay with HS 578T breast; 81.2% with NCI/ADR-RES ovarian; 60.1% in the assay with T-47D breast; 92.2% in the assay with BT-549 breast; 55% in the assay on MDA-MB-435 melanoma. The growth was 90.8% in the assay with SW-620 colon, 30.9% with MCF7 breast, 60.4% with HCT-116 colon and 76.5% in the assay on KM12 colon.
As for `COc1ccc(-c2cc3c(OC)c(OC)c(OC)cc3oc2=O)cc1`, the growth is 54.6% with RPMI-8226 leukemia; 67% with OVCAR-8 ovarian; 74% with OVCAR-5 ovarian; 81.3% with OVCAR-4 ovarian; 67.1% in the assay with SK-OV-3 ovarian; 61.6% in the assay with IGROV1 ovarian. In addition, the growth is 5.53% (active) with OVCAR-3 ovarian; 33.3% in the assay on HS 578T breast; 4.06% (active) with NCI/ADR-RES ovarian; 42.2% in the assay with T-47D breast; 57.5% in the assay with BT-549 breast; -17.1% (active) with MDA-MB-435 melanoma. For the same molecule, the growth was 25.1% in the assay on SW-620 colon, 26.2% with MCF7 breast, 21.7% in the assay with HCT-116 colon and 21.9% in the assay with KM12 colon.
`O=C(Nc1cccc(-n2cc(-c3ccncc3)c(-c3ccc(Cl)c(O)c3)n2)c1)Nc1ccc(Cl)c(Cl)c1`: the growth was 7.89% (active) with RPMI-8226 leukemia; 11.7% in the assay on OVCAR-8 ovarian; 56.4% in the assay with OVCAR-5 ovarian; 29.4% with OVCAR-4 ovarian; 18.7% with SK-OV-3 ovarian; 28.7% in the assay with IGROV1 ovarian. Moreover, the growth in the assay with OVCAR-3 ovarian is -4.74% (active); in the assay with HS 578T breast it was 36.1%; with NCI/ADR-RES ovarian, 20.9%; in the assay on T-47D breast it was 23%; with BT-549 breast, 34.4%; in the assay with MDA-MB-435 melanoma it was 9.98% (active). Moreover, the growth with SW-620 colon was 24.5%; in the assay with MCF7 breast, 5.74% (active); in the assay with HCT-116 colon it was 11.1%; in the assay with KM12 colon, 8.15% (active).
